Test results taken from the supplement of paper PMC11732987, “Enantioselective OTUD7B fragment discovery through chemoproteomics screening and high-throughput optimisation” (Communications Chemistry, 2025).

Columns and labels:
Assay in all cases: log2 ratio of Biotin-Ahx-Ub-VS probe labelling (fragment/DMSO); higher = less target engagement (more negative = stronger competition), active = hit call of the paper (q ≤ 0.05, log2 ratio ≤ -1)
Details in all cases: compound concentration: 200 uM; treatment time: 3 h
[1] = molecular target: T1, USP19 (UniProt O94966)
T1 sequence (whole entry): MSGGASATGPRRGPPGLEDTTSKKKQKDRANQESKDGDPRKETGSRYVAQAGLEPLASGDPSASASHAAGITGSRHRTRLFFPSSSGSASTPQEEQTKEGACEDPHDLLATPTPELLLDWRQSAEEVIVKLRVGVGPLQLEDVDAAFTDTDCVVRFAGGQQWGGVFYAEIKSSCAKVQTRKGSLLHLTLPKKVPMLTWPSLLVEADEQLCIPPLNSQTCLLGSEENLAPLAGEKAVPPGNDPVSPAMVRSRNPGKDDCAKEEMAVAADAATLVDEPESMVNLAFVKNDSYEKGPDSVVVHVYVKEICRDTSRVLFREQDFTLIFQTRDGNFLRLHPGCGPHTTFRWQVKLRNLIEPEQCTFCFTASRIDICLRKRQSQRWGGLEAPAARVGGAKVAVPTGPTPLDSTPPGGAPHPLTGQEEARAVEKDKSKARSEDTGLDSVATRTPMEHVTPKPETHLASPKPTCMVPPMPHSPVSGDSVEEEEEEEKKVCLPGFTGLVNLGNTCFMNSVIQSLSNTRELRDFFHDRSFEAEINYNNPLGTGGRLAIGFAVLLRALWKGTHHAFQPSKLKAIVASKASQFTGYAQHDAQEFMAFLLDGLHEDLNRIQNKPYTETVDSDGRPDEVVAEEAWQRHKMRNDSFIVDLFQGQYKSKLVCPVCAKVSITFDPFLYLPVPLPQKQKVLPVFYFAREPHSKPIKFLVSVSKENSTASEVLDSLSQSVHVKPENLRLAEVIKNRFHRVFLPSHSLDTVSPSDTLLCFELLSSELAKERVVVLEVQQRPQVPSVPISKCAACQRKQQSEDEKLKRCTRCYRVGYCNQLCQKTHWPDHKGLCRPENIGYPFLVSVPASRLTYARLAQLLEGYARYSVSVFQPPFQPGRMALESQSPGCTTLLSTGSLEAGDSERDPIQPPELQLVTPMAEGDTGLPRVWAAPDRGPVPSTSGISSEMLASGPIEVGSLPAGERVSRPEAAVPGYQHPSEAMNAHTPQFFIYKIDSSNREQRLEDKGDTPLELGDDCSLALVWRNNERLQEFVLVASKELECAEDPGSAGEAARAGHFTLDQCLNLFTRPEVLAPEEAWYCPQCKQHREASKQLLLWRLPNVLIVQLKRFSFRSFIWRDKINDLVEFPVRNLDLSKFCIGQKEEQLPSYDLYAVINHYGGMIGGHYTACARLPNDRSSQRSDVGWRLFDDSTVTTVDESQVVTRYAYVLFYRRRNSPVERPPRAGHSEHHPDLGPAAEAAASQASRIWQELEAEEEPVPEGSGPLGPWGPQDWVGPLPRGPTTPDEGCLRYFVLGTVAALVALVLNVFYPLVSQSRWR
Outline: (§1)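 Triplicate samples of HEK293T lysate, 495 µg each, received fragment at 200 µM or vehicle for 3 h, followed by Biotin-Ahx-Ub-VS (0.5 µM final) for 1 h. After NeutrAvidin enrichment of labelled DUBs and LysC/trypsin digestion, peptides were run by diaPASEF LC-MS/MS. The values are average log2 fragment/vehicle ratios from global-median-normalised Spectronaut label-free quantities, tested by unpaired t-test on proteins having ≥2 unique peptides.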

[2] = molecular target: USP24 (UniProt Q9UPU5)
USP24, sequence (Q9UPU5 whole entry): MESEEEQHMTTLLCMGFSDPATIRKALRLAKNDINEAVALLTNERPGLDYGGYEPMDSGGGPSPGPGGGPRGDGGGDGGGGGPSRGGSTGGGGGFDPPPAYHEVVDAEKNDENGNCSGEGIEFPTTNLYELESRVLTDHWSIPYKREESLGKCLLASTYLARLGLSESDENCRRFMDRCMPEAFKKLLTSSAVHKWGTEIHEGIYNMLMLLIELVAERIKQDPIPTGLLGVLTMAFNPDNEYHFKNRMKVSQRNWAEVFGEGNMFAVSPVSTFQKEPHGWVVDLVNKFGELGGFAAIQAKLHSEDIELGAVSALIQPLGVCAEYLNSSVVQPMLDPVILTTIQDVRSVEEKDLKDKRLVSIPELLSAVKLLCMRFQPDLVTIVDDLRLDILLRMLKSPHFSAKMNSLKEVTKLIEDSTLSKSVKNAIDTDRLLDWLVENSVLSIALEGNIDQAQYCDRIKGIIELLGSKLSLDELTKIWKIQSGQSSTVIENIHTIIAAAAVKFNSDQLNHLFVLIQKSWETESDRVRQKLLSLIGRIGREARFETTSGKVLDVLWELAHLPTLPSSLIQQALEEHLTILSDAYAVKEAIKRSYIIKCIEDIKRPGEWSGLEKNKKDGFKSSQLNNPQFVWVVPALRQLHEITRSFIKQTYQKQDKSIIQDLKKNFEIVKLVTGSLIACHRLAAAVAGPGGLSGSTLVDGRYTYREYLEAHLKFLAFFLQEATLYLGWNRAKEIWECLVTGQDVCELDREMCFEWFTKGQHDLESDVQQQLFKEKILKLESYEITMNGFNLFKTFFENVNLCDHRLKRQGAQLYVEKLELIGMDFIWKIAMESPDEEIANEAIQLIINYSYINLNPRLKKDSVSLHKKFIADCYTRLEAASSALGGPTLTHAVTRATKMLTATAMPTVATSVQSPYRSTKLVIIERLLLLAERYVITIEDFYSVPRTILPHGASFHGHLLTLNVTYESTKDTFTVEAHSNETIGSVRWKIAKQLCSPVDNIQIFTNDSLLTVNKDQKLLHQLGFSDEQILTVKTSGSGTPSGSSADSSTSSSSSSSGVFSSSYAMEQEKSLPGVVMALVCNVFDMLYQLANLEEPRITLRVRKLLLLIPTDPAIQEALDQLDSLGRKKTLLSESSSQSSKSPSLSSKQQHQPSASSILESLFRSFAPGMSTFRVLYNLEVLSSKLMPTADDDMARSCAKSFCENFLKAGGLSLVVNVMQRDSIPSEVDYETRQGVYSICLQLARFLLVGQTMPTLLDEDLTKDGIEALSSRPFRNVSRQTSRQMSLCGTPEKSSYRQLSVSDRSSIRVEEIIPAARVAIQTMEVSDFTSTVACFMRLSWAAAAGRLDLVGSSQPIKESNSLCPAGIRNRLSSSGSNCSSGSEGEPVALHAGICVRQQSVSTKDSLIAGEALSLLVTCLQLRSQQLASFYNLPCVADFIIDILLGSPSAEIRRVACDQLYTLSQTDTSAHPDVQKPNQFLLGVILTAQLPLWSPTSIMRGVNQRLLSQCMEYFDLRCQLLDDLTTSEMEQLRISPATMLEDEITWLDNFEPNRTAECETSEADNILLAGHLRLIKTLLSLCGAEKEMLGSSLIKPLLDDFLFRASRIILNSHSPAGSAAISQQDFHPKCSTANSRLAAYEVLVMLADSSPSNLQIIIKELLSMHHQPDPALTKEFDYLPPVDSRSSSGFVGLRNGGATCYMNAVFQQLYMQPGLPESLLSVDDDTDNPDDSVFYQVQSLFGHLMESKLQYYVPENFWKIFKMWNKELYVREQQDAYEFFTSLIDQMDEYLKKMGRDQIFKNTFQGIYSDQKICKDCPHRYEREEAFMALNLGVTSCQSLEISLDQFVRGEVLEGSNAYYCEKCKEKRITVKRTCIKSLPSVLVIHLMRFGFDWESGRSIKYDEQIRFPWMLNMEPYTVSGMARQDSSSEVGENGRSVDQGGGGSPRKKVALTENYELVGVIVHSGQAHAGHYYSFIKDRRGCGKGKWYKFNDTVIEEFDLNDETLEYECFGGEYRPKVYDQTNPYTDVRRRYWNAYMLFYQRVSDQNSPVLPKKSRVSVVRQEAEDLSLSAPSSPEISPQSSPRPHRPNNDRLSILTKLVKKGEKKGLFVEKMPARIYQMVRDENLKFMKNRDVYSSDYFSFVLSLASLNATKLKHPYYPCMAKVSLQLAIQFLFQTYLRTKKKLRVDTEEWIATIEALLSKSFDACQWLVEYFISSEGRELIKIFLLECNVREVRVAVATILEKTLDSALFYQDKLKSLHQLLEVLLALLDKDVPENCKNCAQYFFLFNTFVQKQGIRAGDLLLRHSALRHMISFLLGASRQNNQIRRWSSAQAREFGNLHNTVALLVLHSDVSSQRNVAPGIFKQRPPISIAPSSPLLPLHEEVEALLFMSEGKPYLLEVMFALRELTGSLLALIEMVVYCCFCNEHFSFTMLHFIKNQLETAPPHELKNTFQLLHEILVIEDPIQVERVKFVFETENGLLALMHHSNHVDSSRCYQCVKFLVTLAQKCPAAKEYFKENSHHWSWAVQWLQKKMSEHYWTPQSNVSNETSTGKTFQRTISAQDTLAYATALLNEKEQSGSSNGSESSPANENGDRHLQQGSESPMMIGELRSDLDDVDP
Outline: as §1

[3] = molecular target: T2, USP25 (UniProt Q9UHP3)
T2 sequence (whole entry): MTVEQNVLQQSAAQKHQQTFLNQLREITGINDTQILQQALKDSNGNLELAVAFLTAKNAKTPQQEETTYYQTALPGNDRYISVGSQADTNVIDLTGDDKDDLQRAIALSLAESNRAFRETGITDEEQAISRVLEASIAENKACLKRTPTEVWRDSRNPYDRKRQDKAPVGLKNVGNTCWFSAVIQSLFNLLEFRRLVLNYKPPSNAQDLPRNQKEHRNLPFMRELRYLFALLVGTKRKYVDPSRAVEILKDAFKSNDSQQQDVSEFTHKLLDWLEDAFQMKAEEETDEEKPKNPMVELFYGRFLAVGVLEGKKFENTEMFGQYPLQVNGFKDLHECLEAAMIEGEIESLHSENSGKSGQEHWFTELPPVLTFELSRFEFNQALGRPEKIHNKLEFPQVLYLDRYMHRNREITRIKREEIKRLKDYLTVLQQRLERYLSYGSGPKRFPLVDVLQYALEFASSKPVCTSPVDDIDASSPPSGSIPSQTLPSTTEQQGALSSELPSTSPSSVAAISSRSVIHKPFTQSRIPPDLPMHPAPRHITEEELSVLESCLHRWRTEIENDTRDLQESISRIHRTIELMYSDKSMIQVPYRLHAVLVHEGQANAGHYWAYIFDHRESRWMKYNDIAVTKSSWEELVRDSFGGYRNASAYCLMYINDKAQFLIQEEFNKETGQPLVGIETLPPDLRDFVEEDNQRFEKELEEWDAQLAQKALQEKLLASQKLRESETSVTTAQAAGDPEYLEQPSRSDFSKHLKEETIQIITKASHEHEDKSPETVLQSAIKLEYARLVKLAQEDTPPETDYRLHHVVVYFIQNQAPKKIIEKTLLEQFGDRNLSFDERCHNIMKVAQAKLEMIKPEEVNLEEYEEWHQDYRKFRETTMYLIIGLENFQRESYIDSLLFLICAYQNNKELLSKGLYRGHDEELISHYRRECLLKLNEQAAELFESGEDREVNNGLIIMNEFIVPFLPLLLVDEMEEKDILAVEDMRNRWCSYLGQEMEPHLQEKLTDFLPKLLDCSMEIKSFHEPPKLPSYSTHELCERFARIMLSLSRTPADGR
Outline: as §1

[4] = molecular target: T3, USP28 (UniProt Q96RU2)
T3 sequence (whole entry): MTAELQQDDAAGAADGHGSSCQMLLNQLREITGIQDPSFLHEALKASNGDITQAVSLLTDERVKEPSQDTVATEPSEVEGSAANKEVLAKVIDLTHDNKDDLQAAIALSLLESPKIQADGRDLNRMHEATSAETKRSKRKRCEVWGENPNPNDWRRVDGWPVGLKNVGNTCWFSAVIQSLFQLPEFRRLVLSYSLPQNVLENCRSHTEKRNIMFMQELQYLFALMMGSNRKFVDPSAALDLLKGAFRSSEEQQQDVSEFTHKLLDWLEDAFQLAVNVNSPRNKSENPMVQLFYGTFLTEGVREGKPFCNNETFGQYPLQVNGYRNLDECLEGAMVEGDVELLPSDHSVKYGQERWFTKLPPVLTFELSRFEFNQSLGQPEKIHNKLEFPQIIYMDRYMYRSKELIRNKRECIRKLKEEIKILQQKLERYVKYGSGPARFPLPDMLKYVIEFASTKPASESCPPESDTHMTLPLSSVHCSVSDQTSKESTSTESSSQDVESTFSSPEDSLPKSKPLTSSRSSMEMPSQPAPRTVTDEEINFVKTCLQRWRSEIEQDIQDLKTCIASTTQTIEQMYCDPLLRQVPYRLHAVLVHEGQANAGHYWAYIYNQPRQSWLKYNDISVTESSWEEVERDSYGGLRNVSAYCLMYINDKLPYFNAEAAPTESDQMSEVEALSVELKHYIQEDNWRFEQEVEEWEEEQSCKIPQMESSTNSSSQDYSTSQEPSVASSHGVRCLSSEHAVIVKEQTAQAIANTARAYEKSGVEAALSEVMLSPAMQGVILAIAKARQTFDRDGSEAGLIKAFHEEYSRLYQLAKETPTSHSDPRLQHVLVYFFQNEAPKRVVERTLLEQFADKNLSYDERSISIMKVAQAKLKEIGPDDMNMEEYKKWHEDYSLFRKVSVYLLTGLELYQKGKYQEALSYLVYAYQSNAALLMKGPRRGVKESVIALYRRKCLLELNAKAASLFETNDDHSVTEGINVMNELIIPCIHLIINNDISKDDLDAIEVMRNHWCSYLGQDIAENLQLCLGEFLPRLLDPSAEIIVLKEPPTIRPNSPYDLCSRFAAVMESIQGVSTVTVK
Outline: as §1

Measured: log2 ratio of Biotin-Ahx-Ub-VS probe labelling

Cc1cccc(N2CCC(NC(=O)CCl)C2=O)c1 (centres undefined)
inactive: [1] -0.0964 | [2] -0.149 | [3] -0.421 | [4] -0.475
